Inconclusive results are not listed. A number with no mark means an inactive call. The source made the active and inactive calls. The call rests on the fitted dose curve; in most records, active means well fitted cell-killing curve with a large enough effect; inconclusive means small, poorly fitted or top-dose-only effect; inactive means flat fitted curve, though single readings scatter.
Potency means the concentration at half of the fitted maximal effect.

The assay can be described thus: qHTS of pediatric cancer cell lines to identify multiple opportunities for drug repurposing: Primary screen for DAOY cells (AID 1347090). Further: nearly all actives have a fitted effect of over 55% in size. Conditions: DAOY medulloblastoma viability, CellTiter-Glo luminescence, 48 h; series mostly up to 46 µM; activity change, negative = cytotoxic: at the top concentration. From the text: Drug repurposing or repositioning has been offered as a strategy for drug development in oncology programs. This approach has special potential for childhood cancers and other rare or orphan diseases, where the expected return on new drug development has been a disincentive to pharmaceuticals.
In this project we exploit the poly-pharmacology of drugs to discover new indications via phenotypic screening of a panel of 19 well-characterized cell lines derived from solid tumors seen in children and adolescents. The goal is to identify approved drugs with previously unrecognized anticancer properties that has the potential to reveal new mechanisms and biological processes involved in carcinogenesis or drug resistance. We employed a titration-based paradigm (quantitative high-throughput screening or qHTS), where all compounds were tested at multiple concentrations for their effect on cell viability. Concentration-response curves (CRCs) were derived directly from the primary screen, and both potency and efficacy values were used to identify compounds with robust bioactivity profiles. We screened the NIH Chemical Genomics Center (NCGC) Pharmaceutical Collection (NPC) and Mechanism Interrogation Plate (MIPE) small molecule collections of approved and investigational compounds against these cell lines; and measured metabolically active cells after 48 hours of compound treatment as a proxy for cell viability.
Assay Submitter: Nathalia J. Martinez, National Center for Advancing Translational Sciences, National Institutes of Health, Rockville, MD, USA; email: natalia.martinez@nih.gov
[1] Shen, M et al. Quantitative high-throughput phenotypic screening of pediatric cancer cell lines identifies multiple opportunities for drug repurposing. Oncotarget 2017 Dec 19;9(4):4758-4772. PMID 29435139.
The cells were obtained from University of North Carolina (UNC), Pediatric Preclinical Testing Program (PPT), and Coriell Institute (CI).
qHTS cell viability assay:
Cells were assayed in growth media at a density of 500-1,000 cells/well. Five microliters of cells were dispensed into 1,536-well, white, solid-bottom, TC-treated plates (Greiner Bio One) using a multidrop dispenser and incubated at 37 degrees C, 5% CO2, under a humidified atmosphere for 5 hours. Twenty-three nanoliters of compounds and controls (neutral control DMSO or positive control bortezomib at final concentration of 2.3 µM) were subsequently transferred by Kalypsys pintool. For primary screens, the MIPE collection was tested at 11-point dilutions (final concentrations range from 0.78 nM to 46 µM) and the NPC collection at 8-point dilutions (final concentrations range from 0.59 nM to 46 µM). Compounds tested in follow-up screens were assayed at 11-point dilutions. Cells were incubated for 48 hours, followed by addition of 3 uL of CellTiter-Glo (Promega). After a 15 min incubation at room temperature, samples were analyzed for luminescence intensity using a ViewLux High-throughput CCD imager equipped with clear filters.
Consider `C=CCOC(Cn1ccnc1)c1ccc(Cl)cc1Cl` (stereo not given), for which the “activity change, negative = cytotoxic” value is -8.57%.
Consider `CNC(C)Cc1ccc2c(c1)OCO2` (stereo not given), for which the Potency was 47.4 µM (active).
Regarding `C[N+]1(CCC(C(N)=O)(c2ccccc2)c2ccccc2)CCCCC1`, the “activity change, negative = cytotoxic” value is 10.6%.
For `C[C@H]1CNCCc2ccc(Cl)cc21`, the “activity change, negative = cytotoxic” value was -0.722%.
`CCOC(=O)C1(c2ccccc2)CCN(CCc2ccc(N)cc2)CC1`: the “activity change, negative = cytotoxic” value was 6.99%.
As for `C[C@@H]1O[C@@H](O[C@@H]2C=C3CC[C@@H]4[C@H](CC[C@]5(C)[C@@H](c6ccc(=O)oc6)CC[C@]45O)[C@@]3(C)CC2)[C@H](O)[C@H](O)[C@H]1O`, the Potency was 0.0021 µM (active).
For the molecule `CN(C)CCc1c[nH]c2ccccc12`, the “activity change, negative = cytotoxic” value was -3.48% [at 155 µM].
`Clc1ccc(C(OCCN2CCCCC2)c2ccccc2)cc1` (stereo not given): the “activity change, negative = cytotoxic” value was -9.2%.
As for `COP(=S)(OC)Oc1ccc(S(N)(=O)=O)cc1`, the “activity change, negative = cytotoxic” value is -0.245%.
As for `c1cc2c(c(N3CCNCC3)c1)OCCO2`, the “activity change, negative = cytotoxic” value was -0.68%.
Same read-out and setting: to `Cc1c(Cl)c(=O)oc2cc(OP(=O)(OCCCl)OCCCl)ccc12` belongs -12.8%.
Same read-out and setting: the figure for `COc1ccc(OC)c(CC(C)N)c1` (stereo not given) is -9.58% [at 92.7 µM]; for `CCOC(=O)c1ncn2c1CN(C)C(=O)c1c(I)cccc1-2` it is 5.52%; for `O=C(CCCCl)c1ccc(F)cc1` it is 10.3%.
On to `Nc1ccc(Cl)cc1C(=O)c1ccccc1F`, for which the “activity change, negative = cytotoxic” value was -10.6%.
On the same count and under the same terms, to `O=C(CCCN1CCC(n2c(=O)[nH]c3ccccc32)CC1)c1ccc(F)cc1` belongs -3.39%.
Regarding `OC(c1ccccc1)(c1ccccc1)C1CCNCC1`, the “activity change, negative = cytotoxic” value is 7.08%.
On the same count and under the same terms, to `CCC(=O)C(CCN(C)C)(c1ccccc1)c1ccccc1` belongs 3.81%; to `CNC(=O)NC(O)C(Cl)(Cl)Cl` (stereo not given), -0.257%.
Still for that read-out and setting: to `C[C@H]1C(=O)O[C@@H]2CCN3CC=C(COC(=O)[C@](C)(O)[C@]1(C)O)[C@H]23` belongs -13.4%.
Same read-out and setting: the figure for `CCN(CC)CCOC(=O)C(C)(c1ccccc1)c1ccccc1` is 1.47%; for `C[C@@H]1CC[C@H]2[C@@H](C)C(=O)O[C@@H]3O[C@@]4(C)CC[C@@H]1[C@]32OO4` it is -15%.
As for `COc1ccc(C(=O)N2CCCC2=O)cc1`, the Potency result was “inactive”.
For the molecule `CC[C@H]1C[C@@H]2C[C@H]3c4[nH]c5ccc(OC)cc5c4CCN(C2)[C@@H]13`, the Potency is 37.8 µM (active).
Consider `CN1C2CCC(C)(C)C1CC(OC(=O)C(O)(c1cccs1)c1cccs1)C2` (stereo not given), for which the “activity change, negative = cytotoxic” value was 2.31%.
On to `CCS(=O)(=O)C(C)(C)S(=O)(=O)CC`, for which the “activity change, negative = cytotoxic” value is -13.9%.
On the same count and under the same terms, the figure for `CN(C)C(=O)Oc1cc(OC(=O)N(C)C)cc(C(O)CNC(C)(C)C)c1` (stereo not given) is -10.2%.
On the same count and under the same terms, the figure for `CC1N=C(N)OC1c1ccccc1` (stereo not given) is -6.91% [at 92.7 µM]; for `ClCCCN1CCN(c2cccc(Cl)c2)CC1` it is -7.27%.
On the same count and under the same terms, the figure for `COc1ccc2[nH]cc(CCN(C(C)C)C(C)C)c2c1` is -8.02% [at 92.7 µM].
Consider `O=C(O)c1nn(Cc2ccc(Cl)cc2Cl)c2ccccc12`, for which the “activity change, negative = cytotoxic” value was 7.34%.
As to `COc1cc(C[C@@H](C)N)c(OC)cc1C`, the “activity change, negative = cytotoxic” value is 1.38% [at 92.7 µM].
Still for that read-out and setting: to `ClC1=C(Cl)C2(Cl)C(CBr)CC1(Cl)C2(Cl)Cl` (stereo not given) belongs -4.06%; to `CC1=C2[C@H]3OC(=O)[C@@H](C)[C@@H]3CC[C@@]2(C)C=CC1=O`, -14.4%.
For `CC(C(O)c1ccccc1)N(C)C/C=C/c1ccccc1` (stereo not given), the “activity change, negative = cytotoxic” value is -5.54%.
Same read-out and setting: the figure for `CCCC(C)C1(CC)C(=O)N=C(S)NC1=O` (stereo not given) is -2.41%; for `CN1CCc2cc(Cl)c(O)cc2[C@H]2c3ccccc3CC[C@@H]21` it is 2.17%; for `CCN(Cc1ccc(Cl)nc1)/C(=C/[N+](=O)[O-])NC` it is 4.87%.
Turning to `CCOC(=O)C(c1c(O)c2ccccc2oc1=O)c1c(O)c2ccccc2oc1=O`, the “activity change, negative = cytotoxic” value is 4.45%.
As for `C=CCN1CC[C@]23CCCC[C@H]2[C@H]1Cc1ccc(O)cc13`, the “activity change, negative = cytotoxic” value is -11.9%.

The values are drawn from PubChem BioAssay (NCATS).
